The text below walks through data of PubChem BioAssay AID624351 (Southern Research Specialized Biocontainment Screening …, 2012).

About 1,400 (58%) of roughly 2,400 compounds were called active. The set was probably picked from earlier hits. This is one part of the list. Values without a mark were called inactive.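 How the source made its calls: active means inhibition of 30% or more at any tested dose; inconclusive means primary hits over the limit that were never retested; inactive means the rest.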

A short description of the experiment: ADP Hunter readout inhibition without MgcRacGAP – biochemical, coupled enzyme counter-screen, artefact control for MgcRacGAP inhibitor project, dose response (AID 624351).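 Further: signal is the ADP detection kit reading of free GDP without any GAP enzyme.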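 On inhibition: 0% = median positive control wells and 100% = median negative control wells.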 The following applies: fluorescence, no MgcRacGAP; series mostly up to 80 µM; inhibition: at the top concentration. A general note: A counterscreen serves to expose hits that act by an unwanted route or on another target.
What is called inhibition is the relative decrease from the control value, in per cent. In the case of `c1ccc(-c2ccccc2OCCCCn2ccnc2)cc1`, the “inhibition” value is 13.5%. One may read the IC50 as the midpoint of a concentration-inhibition curve. With `COc1ccc(CN2CCN(c3ccccn3)CC2)c(OC)c1C`, the “inhibition” value was 5.26%. The same measure, in the same setting: for `CC(=O)NC(Nc1c(C)n(C)n(-c2ccccc2)c1=O)C(Cl)(Cl)Cl` (stereo not given) the value was -1.5%. Consider `COc1ccc(N2CCCC2)c(NC(=O)c2ccc([N+](=O)[O-])o2)c1`, for which the “inhibition” value was -8.67%.

Take `COc1cccc(Nc2ccc(N3CCCCC3)cc2)c1OC`: the IC50 was 8.89 µM (active).

As for `COc1ccc(NCc2ccc([N+](=O)[O-])s2)c(OC)c1`, the 50% inhibitory concentration (IC50) is 33.3 µM (active).

`Cc1cccc(-n2c(=O)c3ccccc3n3c(=S)[nH]nc23)c1C`: the IC50 is 34 µM (active).

In the case of `CCc1nn(C(C)C(=O)N2CCN(c3ccc(OC)cc3)CC2)c(=O)c2cc3occc3n12` (stereo not given), the “inhibition” value is 29.3%. Still for that read-out and setting: under `COc1ccc(CN2CCN(C(C)C(=O)N(C)Cc3cccc(F)c3)CC2)cc1OC` (stereo not given) stands 22.3%. Take `O=c1c(O)c(-c2ccc(O)cc2)oc2cc(O)cc(O)c12`: the IC50 was 34.5 µM (active). Still for that read-out and setting: under `COc1ccc(NC2CCCN(C(=O)CCc3cccc(F)c3)C2)cc1` (stereo not given) stands 72.9 µM (active); under `CCOC(=O)CSc1nc(N)c(C(=O)Nc2ccc(N(C)C)cc2)s1`, 32.8 µM (active); under `CCOc1cc(/C=N\NC(=O)c2c(C)nc3ccccn23)ccc1O`, 83.5 µM (active). With `COc1cc(OC)c2cc[nH]c2c1`, the IC50 is 80.5 µM (active). Same read-out and setting: for `O=C(CSc1ccc2ccccc2c1)N1CCN(c2ccc(O)cc2)CC1` the value was 46.5 µM (active). Regarding `Oc1ccc(NC(=S)N=Nc2c(O)[nH]c3ccccc23)cc1`, the IC50 was 27.5 µM (active).

In the case of `O=C1CCC(C2CCc3cc(O)ccc3C2)C1` (stereo not given), the IC50 is 77.7 µM (active). The same measure, in the same setting: under `CCN(CC)c1ccc(/C=N\NC(N)=O)cc1` stands 53.8 µM (active). As for `C#CCOCCOCCOCCNc1nc(N2CCN(C(=O)[C@H](CCCN=C(N)N)n3cc(C(N)[C@H](C)CC)nn3)CC2)nc(N2CCN(C(=O)[C@H](CCCN=C(N)N)n3cc(C(N)[C@@H](C)CC)nn3)CC2)n1` (stereo not given in full), the “inhibition” value was 3.3%. In the case of `NC(N)=N/N=C/c1ccc(Cl)cc1Cl`, the “inhibition” value was 14.4%. The same measure, in the same setting: under `COc1ccc(C2NC(=O)C(C#N)=C(S)N2c2ccc(C)cc2)cc1OC` (stereo not given) stands 3.19%; under `CC(C)(c1ccccc1)c1ccc(OCC(O)CNC2CCN(Cc3ccccc3)CC2)cc1` (stereo not given), 27.9%.

`CC(=O)N1CCN(c2ccc(N)cc2)CC1`: the concentration for half-maximal inhibition (IC50) was 13.5 µM (active). Regarding `COc1cc(/C=C/C(=O)OCC(=O)NCCCc2ccccc2)ccc1O`, the IC50 is 33.5 µM (active). Still for that read-out and setting: for `COc1ccc(-c2cnnc(N/N=C/c3ccc(O)c(O)c3)n2)cc1` the value was 73.9 µM (active).

As for `CN(C)c1ccc(N=Cc2nc(-c3ccccc3)oc2OC(=O)c2cccc(Cl)c2)cc1`, the “inhibition” value was 12.6%. `Cc1cc(OCc2nc3ccccc3s2)ccc1N`: the IC50 is 63.7 µM (active). For `CC(C(=O)Nc1ccc(F)c(F)c1)N1CCN(C)CC1` (stereo not given), the “inhibition” value was 14.6%.

Consider `Nc1ccccc1Sc1ccc(C(=O)c2ccccc2C(=O)O)cc1[N+](=O)[O-]`, for which the “inhibition” value is 4.22%. On to `O=[N+]([O-])c1ccc(Oc2cccc3cccnc23)c([N+](=O)[O-])c1`, for which the “inhibition” value was 8.96%.

As to `CN(C)CCNc1ccc2ncn3c4ccc(O)cc4c(=O)c1c23`, the “inhibition” value was 27.1%.

`C/C(=N\NC(=O)c1cccc(N/N=C(\C)c2cc(O)ccc2O)c1)c1cc(O)ccc1O`: the IC50 is 75.5 µM (active). The same measure, in the same setting: under `Cc1sc2ncnc(Nc3ccc(O)cc3)c2c1C` stands 38.2 µM (active).

As to `CC(=O)C1=C(S(=O)(=O)c2ccc(C)cc2)CS(=O)(=O)C1`, the “inhibition” value was 6.22%. Same read-out and setting: under `O=C(CN1CCCCCC1)Nc1nc2ccccc2s1` stands 13.2%.

As for `Cc1cc(Cl)cc(C)c1OCCOCCNCc1ccccc1`, the “inhibition” value was 16.7%.

Turning to `Cc1cc(C)nc(N/N=C/c2c[nH]c3ccccc23)n1`, the IC50 is 55.4 µM (active). On to `CC1=C/C(=C(/c2cc(C)c(O)c(Br)c2)c2ccccc2S(=O)(=O)O)C=C(Br)C1=O`, for which the IC50 was 62.4 µM (active).

In the case of `COc1ccccc1NC(=O)NNC(=O)c1ccc2ccccc2c1O`, the “inhibition” value is 8.21%. On to `CCOC(=O)CCNC(C)C1COc2ccccc2O1` (stereo not given), for which the “inhibition” value is 12.8%. On the same count and under the same terms, under `CCCCCCCCCCCCCCCC[n+]1ccccc1` stands 4.98%. Regarding `Fc1ccc(CNCc2ccccc2Cl)cc1`, the “inhibition” value was 16.5%. Still for that read-out and setting: under `CC(=O)Nc1ccc(OC(=O)Cc2ccc(Cl)cc2)cc1` stands 1.69%.

Turning to `CCn1c(=S)[nH]c2sc3c(c2c1=O)CCCC3`, the IC50 is 35 µM (active). On the same count and under the same terms, under `COc1cc(/C=C2/SC(=S)N(c3c(C)n(C)n(-c4ccccc4)c3=O)C2=O)ccc1O` stands 48.2 µM (active).

In the case of `Cc1cc(-c2n[nH]c(=S)n2/N=C/c2ccccc2[N+](=O)[O-])n[nH]1`, the IC50 was 83.5 µM (active). Same read-out and setting: for `CC/C(=N\O)c1ccc(O)c(OC)c1` the value was 61.2 µM (active). Consider `CCN(C=NC1=NN(c2cccc(C(F)(F)F)c2)CC1)CC`, for which the half-inhibitory concentration (IC50) is 33 µM (active). Take `COc1cc(NC(C)CCCNC(C)C)c2ncccc2c1OC` (stereo not given): the “inhibition” value was 4.79%. For `C=CCn1c(N/N=C/c2ccc(O)cc2)nc2ccccc2c1=O`, the IC50 is 66.7 µM (active). Same read-out and setting: under `COc1cccc(Oc2cn[nH]c2-c2ccc(O)cc2O)c1` stands 52.5 µM (active). Regarding `COc1ccc(C2NC(=O)C(C#N)=C(S)N2c2ccccc2)cc1OC` (stereo not given), the “inhibition” value is 1.58%. `S=c1[nH]nc(-c2ccco2)n1/N=C/c1ccc(Cl)cc1`: the IC50 was 51.2 µM (active). As to `O=C(CN1CCN(C/C=C/c2ccccc2)CC1)Nc1ccccc1C(=O)NC1CC1`, the “inhibition” value is 13.6%. For `COc1ccc(-c2nc(-c3ccc(O)cc3O)cs2)cc1OC`, the IC50 is 55.4 µM (active). In the case of `COc1cc(/C=C/C(=O)OCc2cn3cc(Cl)ccc3n2)ccc1O`, the IC50 was 36.2 µM (active). Same read-out and setting: for `CN(c1ccc(O)cc1)c1nc(-c2ccccc2)cs1` the value was 53.7 µM (active).

For `C/C(=N\Nc1ccc(S(=O)(=O)N2CCCCC2)cn1)c1ccc(O)cc1`, the IC50 was 20 µM (active). As for `CN(CC(=O)NCc1ccccc1)Cc1cccc(F)c1`, the “inhibition” value is 26.6%.

`CN(C)CCNc1ccc2nnn3c4ccc(O)cc4c(=O)c1c23`: the inhibition is -17.4% [at 40 µM]. The same measure, in the same setting: under `Nc1nc2cc(S(=O)(=O)NC3=NCCCCC3)ccc2s1` stands 1.02%.

Consider `Cc1ccc(S(=O)(=O)c2cc(Nc3ccccc3)ccc2O)cc1`, for which the IC50 is 68 µM (active).

`CC1CC(C)(C)N(C(=O)CN2CCN(C)CC2)c2ccccc21` (stereo not given): the “inhibition” value was 23.8%. As to `O=C(NC(=S)Nc1ccc(O)cc1)C1CCCC1`, the IC50 is 31.8 µM (active). For `O=C(CNC(=O)c1cccnc1)N/N=C/c1ccc(O)cc1O`, the IC50 is 82 µM (active).

Regarding `Cc1ccccc1OCCN1CCCC1`, the “inhibition” value was 14.1%. Take `COC(=O)c1ccc2c(c1)C(C)(C)C(/C=C/c1ccccc1O)=[N+]2C`: the “inhibition” value is 23.1%. The same measure, in the same setting: for `CCOc1ccccc1CN1CCC(N2CCOCC2)CC1` the value was 20.6%. Take `COc1ccc(Br)cc1CN(C)CC(=O)NCCc1ccccc1`: the “inhibition” value was 19.1%. For the compound `O=C(Nc1ccc(Oc2nnc(-c3ccccc3)c3ccccc23)cc1)c1ccccc1`, the “inhibition” value was 6.04%.
